Results as given in PubChem BioAssay (NCATS).
Several values for one entry are separate records, joined by “and”; a condition that tells them apart may be missing. Equal values may be shown once. Records with an inconclusive call do not appear. Entries that show only a call come without a potency. Activity calls are given as the source filed them. The call rests on the fitted dose curve; in most records, active means well fitted curve in the direction sought with a large enough effect; inconclusive means small, poorly fitted or top-dose-only effect, or another doubt; inactive means no such curve, though single readings can be large; an effect the other way counts as inactive or inconclusive.

test system: Zika virus NS2B-NS3 protease; assay: Primary screen GU AMC qHTS for Zika virus inhibitors (AID 1347154); conditions: Zika NS2B-NS3 unlinked protease, AMC fluorogenic substrate; series mostly up to 54.1 µM; further: nearly all actives have a fitted effect of over 70% in size; further: potency means the concentration at half of the fitted maximal effect
Method in brief: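 Unlinked Zika NS2B hydrophilic domain–NS3 protease complex at 25 nM in 10 mM Tris-HCl pH 8.0, 0.01% Tween 20, with an AMC peptide substrate. Fluorescence change (340/450 nm) over 15 min at room temperature, normalized to controls, fitted to 4-parameter Hill.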

| SMILES | Potency |
| --- | --- |
| CS(=O)(=O)Nc1ccc([N+](=O)[O-])cc1Oc1ccccc1 | inactive |
| O=C(c1ccc(F)cc1)C1CCN(CCn2c(=O)[nH]c3ccccc3c2=O)CC1 | inactive |
| NC(CO)C(=O)NNCc1ccc(O)c(O)c1O (stereo not given) | inactive |
| CC(C)(C)C(=O)Oc1ccc(S(=O)(=O)Nc2ccccc2C(=O)NCC(=O)O)cc1 | inactive |
| O=C(Nc1ccc([N+](=O)[O-])cc1Cl)c1cc(Cl)ccc1O | inactive |
| CCC1(C)CC(=O)NC1=O (stereo not given) | inactive |
| Nc1c2c(nc3ccccc13)CCCC2 | inactive |
| CNCCCC12CCC(c3ccccc31)c1ccccc12 | inactive |
| COc1ccc2[nH]cc(CCNC(C)=O)c2c1 | inactive |
| COc1cc2nc(N(C)CCCNC(=O)C3CCCO3)nc(N)c2cc1OC (stereo not given) | 8.09 µM (active) and 21.5 µM (active) |
| CC(CCc1ccc(O)cc1)NCCc1ccc(O)c(O)c1 (stereo not given) | inactive |
| CC1COc2c(N3CCN(C)CC3)c(F)cc3c(=O)c(C(=O)O)cn1c23 (stereo not given) | 28.7 µM (active) and 24.1 µM (active) |
| CC1(CN2CCC(n3c(=O)[nH]c4ccccc43)CC2)OCc2ccccc2-n2cccc21 (stereo not given) | inactive |
| CC(C)Cc1ccc(C(C)C(=O)O)cc1 (stereo not given) | inactive |
| O=c1c(O)c(-c2ccc(O)c(O)c2)oc2cc(O)cc(O)c12 | inactive |
| Nc1nnc(-c2cccc(Cl)c2Cl)c(N)n1 | inactive |
| Clc1ccc(C(c2ccccc2Cl)C(Cl)Cl)cc1 (stereo not given) | inactive |

| SMILES | Potency |
| --- | --- |
| NC12CC3CC(CC(C3)C1)C2 | inactive |
| Cc1ccc(C(=O)Nc2ccc(S(=O)(=O)O)c3cc(S(=O)(=O)O)cc(S(=O)(=O)O)c23)cc1NC(=O)c1cccc(NC(=O)Nc2cccc(C(=O)Nc3cc(C(=O)Nc4ccc(S(=O)(=O)O)c5cc(S(=O)(=O)O)cc(S(=O)(=O)O)c45)ccc3C)c2)c1 | 5.01 µM (active) |
| O=C(c1ccc(OCCN2CCCCC2)cc1)c1c(-c2ccc(O)cc2)sc2cc(O)ccc12 | inactive |
| CC[C@@]1(O)C(=O)OCc2c1cc1n(c2=O)Cc2cc3c(CN(C)C)c(O)ccc3nc2-1 | inactive |
| N[C@@H](Cc1c[nH]c2ccc(O)cc12)C(=O)O | inactive |
| CN(C)C(=N)N=C(N)N | inactive |
| CC1(C)O[C@H]2CC(=O)OC[C@]23[C@H]2CC[C@@]4(C)[C@H](c5ccoc5)OC(=O)[C@H]5O[C@]54[C@]2(C)C(=O)C[C@@H]13 | inactive |
| C[C@@H]1CC(=O)NN=C1c1ccc(NN=C(C#N)C#N)cc1 | inactive |
| NC(=O)NO | inactive |
| O=C1Cc2cc(CCN3CCN(c4nsc5ccccc45)CC3)c(Cl)cc2N1 | inactive |
| CN(CCOc1ccc(NS(C)(=O)=O)cc1)CCc1ccc(NS(C)(=O)=O)cc1 | inactive |
| COc1cc2nc(N3CCN(C(=O)C4COc5ccccc5O4)CC3)nc(N)c2cc1OC (stereo not given) | 9.07 µM (active) and 24.1 µM (active) |
| Clc1ccc2c(c1)C(N1CCNCC1)=Nc1ccccc1O2 | inactive |
| CC(C)NCC(O)c1ccc(O)c(O)c1 (stereo not given) | inactive |
| Cc1ccc(-c2cc(C(F)(F)F)nn2-c2ccc(S(N)(=O)=O)cc2)cc1 | inactive |
| Cc1cc(C(C)(C)C)c(O)c(C)c1CC1=NCCN1 | inactive |

test system: Zika virus NS2B-NS3 protease (unlinked complex); assay: Primary screen GU Rhodamine qHTS for Zika virus inhibitors: Unlinked NS2B-NS3 protease assay (AID 1347159); conditions: Recombinant ZIKV NS2B-NS3 protease, Rhodamine110 substrate fluorescence; series mostly up to 107 µM; further: nearly all actives have a fitted effect of over 60% in size; further: potency means the concentration at half of the fitted maximal effect
Method in brief: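 A qHTS format was used, with compound concentrations ranging up to 114 microM. Each compound was preincubated with 25 nM NS2B-NS3 protease, and the substrate was then added at 1.5 microM. Curves were fitted with a 4-parameter Hill model.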

| SMILES | Potency |
| --- | --- |
| O=C(c1ccc(F)cc1)C1CCN(CCn2c(=O)[nH]c3ccccc3c2=O)CC1 | inactive |
| CNCCCC12CCC(c3ccccc31)c1ccccc12 | inactive |
| CC[C@@]1(O)C(=O)OCc2c1cc1n(c2=O)Cc2cc3c(CN(C)C)c(O)ccc3nc2-1 | 20 µM (active) |
| CC1(C)O[C@H]2CC(=O)OC[C@]23[C@H]2CC[C@@]4(C)[C@H](c5ccoc5)OC(=O)[C@H]5O[C@]54[C@]2(C)C(=O)C[C@@H]13 | inactive |
| O=C1Cc2cc(CCN3CCN(c4nsc5ccccc45)CC3)c(Cl)cc2N1 | inactive |
| Clc1ccc2c(c1)C(N1CCNCC1)=Nc1ccccc1O2 | inactive |
| Cc1ccc(-c2cc(C(F)(F)F)nn2-c2ccc(S(N)(=O)=O)cc2)cc1 | inactive |
| Cc1cc(C(C)(C)C)c(O)c(C)c1CC1=NCCN1 | inactive |

test system: Zika virus NS2B-NS3 protease (linked construct); assay: Primary screen NINDS Rhodamine qHTS for Zika virus inhibitors (AID 1347160); conditions: purified NS2B-NS3 protease, Rhodamine110 substrate fluorescence; series mostly up to 57.1 µM; further: nearly all actives have a fitted effect of over 55% in size
Method in brief: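 Kinetic fluorescence (Ex 480 nm, Em 540 nm) over 15 min with 1.5 microM Rhodamine110 peptide and 25 nM linked protease.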

| SMILES | outcome |
| --- | --- |
| O=C(c1ccc(F)cc1)C1CCN(CCn2c(=O)[nH]c3ccccc3c2=O)CC1 | inactive |
| CNCCCC12CCC(c3ccccc31)c1ccccc12 | inactive |
| COc1ccc2[nH]cc(CCNC(C)=O)c2c1 | inactive |
| CC1(C)O[C@H]2CC(=O)OC[C@]23[C@H]2CC[C@@]4(C)[C@H](c5ccoc5)OC(=O)[C@H]5O[C@]54[C@]2(C)C(=O)C[C@@H]13 | inactive [at 33.1 µM] |
| O=C1Cc2cc(CCN3CCN(c4nsc5ccccc45)CC3)c(Cl)cc2N1 | inactive |
| Clc1ccc2c(c1)C(N1CCNCC1)=Nc1ccccc1O2 | inactive |
| Cc1ccc(-c2cc(C(F)(F)F)nn2-c2ccc(S(N)(=O)=O)cc2)cc1 | inactive |
| Cc1cc(C(C)(C)C)c(O)c(C)c1CC1=NCCN1 | inactive |

test system: not listed separately; assay: Confirmatory screen NINDS Rhodamine qHTS for Zika virus inhibitors (AID 1347161); conditions: purified enzyme assay, Rhodamine110 substrate fluorescence, 15 min; series mostly up to 114 µM; further: nearly all actives have a fitted effect of over 60% in size; further: potency means the concentration at half of the fitted maximal effect
Method in brief: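 Enzyme (25 nM, linked NS2B-NS3) was preincubated 15 min with compound in 10 mM Tris-HCl pH 8.0, 0.01% Tween 20. Rhodamine110 substrate (1.5 microM) was then added and fluorescence read at start and after 15 min.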

| SMILES | Potency |
| --- | --- |
| O=C(c1ccc(F)cc1)C1CCN(CCn2c(=O)[nH]c3ccccc3c2=O)CC1 | inactive |
| CC(C)(C)C(=O)Oc1ccc(S(=O)(=O)Nc2ccccc2C(=O)NCC(=O)O)cc1 | inactive |
| CC1COc2c(N3CCN(C)CC3)c(F)cc3c(=O)c(C(=O)O)cn1c23 (stereo not given) | inactive |
| O=c1c(O)c(-c2ccc(O)c(O)c2)oc2cc(O)cc(O)c12 | 50.1 µM (active) |
| Cc1ccc(C(=O)Nc2ccc(S(=O)(=O)O)c3cc(S(=O)(=O)O)cc(S(=O)(=O)O)c23)cc1NC(=O)c1cccc(NC(=O)Nc2cccc(C(=O)Nc3cc(C(=O)Nc4ccc(S(=O)(=O)O)c5cc(S(=O)(=O)O)cc(S(=O)(=O)O)c45)ccc3C)c2)c1 | 2.24 µM (active) and 2.51 µM (active) |
| O=C1Cc2cc(CCN3CCN(c4nsc5ccccc45)CC3)c(Cl)cc2N1 | inactive |
